According to PubChem BioAssay (NCATS):
Where “and” joins values, the source holds several entries; their conditions need not be identical. Equal entries are not always repeated. Inconclusive results are not listed. Where a call stands in place of a potency, no number is given. Calls of active or inactive are those of the source. The call rests on the fitted dose curve; in most records, active means well fitted curve in the direction sought with a large enough effect; inconclusive means small, poorly fitted or top-dose-only effect, or another doubt; inactive means no such curve, though single readings can be large; an effect the other way counts as inactive or inconclusive.

How the values were obtained:
[1] = qHTS of pediatric cancer cell lines to identify multiple opportunities for drug repurposing: Primary screen for LAN-5 cells (AID 1347100); further: potency means the concentration at half of the fitted maximal effect
Procedure, shortened: (§1)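 Viability after 48 h compound treatment at 37C, 500-1,000 cells/well, read as ATP luminescence with CellTiter-Glo. Primary screens used 11-point (MIPE, 0.78 nM-46 µM) or 8-point (NPC, 0.59 nM-46 µM) final concentrations; follow-up screens used 11-point dilutions.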

[2] = qHTS of pediatric cancer cell lines to identify multiple opportunities for drug repurposing: Primary screen for BT-12 cells (AID 1347101); further: nearly all actives have a fitted effect of over 25% in size; further: potency means the concentration at half of the fitted maximal effect
Procedure, shortened: (§2)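 Cells (500-1,000/well) rested 5 h, then received compounds for 48 h; metabolically active cells were measured by CellTiter-Glo luminescence. Final concentrations spanned up to 46 µM (MIPE, 11-point) or 0.59 nM-46 µM (NPC, 8-point) in primary screens, 11-point in follow-ups.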

[3] = qHTS of pediatric cancer cell lines to identify multiple opportunities for drug repurposing: Primary screen for RD cells (AID 1347104); further: nearly all actives have a fitted effect of over 55% in size; further: potency means the concentration at half of the fitted maximal effect
Procedure, shortened: (§3)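 Plated cells (500-1,000 per well, growth media) were allowed to settle for 5 hours, treated with compound dilutions for 48 hours, then lysed with CellTiter-Glo for 15 min at room temperature before luminescence reading.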

[4] = qHTS of pediatric cancer cell lines to identify multiple opportunities for drug repurposing: Primary screen for MG 63 (6-TG R) cells (AID 1347105); further: nearly all actives have a fitted effect of over 50% in size; further: potency means the concentration at half of the fitted maximal effect
Procedure, shortened: as §3

[5] = qHTS of pediatric cancer cell lines to identify multiple opportunities for drug repurposing: Primary screen for control Hh wild type fibroblast cells (AID 1347106); further: nearly all actives have a fitted effect of over 55% in size; further: potency means the concentration at half of the fitted maximal effect
Procedure, shortened: as §1

[6] = qHTS of pediatric cancer cell lines to identify multiple opportunities for drug repurposing: Primary screen for Rh30 cells (AID 1347107); further: nearly all actives have a fitted effect of over 75% in size; further: potency means the concentration at half of the fitted maximal effect
Procedure, shortened: as §1

[7] = qHTS of pediatric cancer cell lines to identify multiple opportunities for drug repurposing: Confirmatory screen for NB1643 cells (AID 1347109); further: nearly all actives have a fitted effect of over 45% in size; further: potency means the concentration at half of the fitted maximal effect
Procedure, shortened: as §1

[8] = qHTS of pediatric cancer cell lines to identify multiple opportunities for drug repurposing: Confirmatory screen for A673 cells (AID 1347110);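 further: cells exposed to compound for 48 h before the viability read; nearly all actives have a fitted effect of over 65% in size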; further: potency means the concentration at half of the fitted maximal effect
Procedure, shortened: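 Forty-eight-hour viability assay. Follow-up compounds ran at 11-point dilutions; positive control bortezomib at 2.3 uM final, neutral control DMSO.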

[9] = qHTS of pediatric cancer cell lines to identify multiple opportunities for drug repurposing: Confirmatory screen for BT-12 cells (AID 1347112); further: nearly all actives have a fitted effect of over 55% in size; further: potency means the concentration at half of the fitted maximal effect
Procedure, shortened: as §1

[10] = qHTS of pediatric cancer cell lines to identify multiple opportunities for drug repurposing: Confirmatory screen for LAN-5 cells (AID 1347113); further: nearly all actives have a fitted effect of over 65% in size; further: potency means the concentration at half of the fitted maximal effect
Procedure, shortened: as §1

[11] = qHTS of pediatric cancer cell lines to identify multiple opportunities for drug repurposing: Confirmatory screen for DAOY cells (AID 1347114); further: nearly all actives have a fitted effect of over 65% in size; further: potency means the concentration at half of the fitted maximal effect
Procedure, shortened: (§4)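 Viability measured as metabolically active cells via CellTiter-Glo luminescence following 48 hours of compound exposure, 11-point dilutions in confirmatory testing. 500-1,000 cells/well plated 5 hours before dosing; controls were DMSO and 2.3 µM bortezomib.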

[12] = qHTS of pediatric cancer cell lines to identify multiple opportunities for drug repurposing: Confirmatory screen for NB-EBc1 cells (AID 1347115);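 further: cells exposed to compound for 48 h before the viability read; nearly all actives have a fitted effect of over 45% in size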; further: potency means the concentration at half of the fitted maximal effect
Procedure, shortened: as §1

[13] = qHTS of pediatric cancer cell lines to identify multiple opportunities for drug repurposing: Confirmatory screen for SJ-GBM2 cells (AID 1347116); further: nearly all actives have a fitted effect of over 60% in size; further: potency means the concentration at half of the fitted maximal effect
Procedure, shortened: as §4

[14] = qHTS of pediatric cancer cell lines to identify multiple opportunities for drug repurposing: Confirmatory screen for MG 63 (6-TG R) cells (AID 1347119); further: nearly all actives have a fitted effect of over 55% in size; further: potency means the concentration at half of the fitted maximal effect
Procedure, shortened: as §1

[15] = qHTS of pediatric cancer cell lines to identify multiple opportunities for drug repurposing: Confirmatory screen for control Hh wild type fibroblast cells (AID 1347121); further: nearly all actives have a fitted effect of over 70% in size; further: potency means the concentration at half of the fitted maximal effect
Procedure, shortened: as §1

[16] = qHTS of pediatric cancer cell lines to identify multiple opportunities for drug repurposing: Primary screen for Rh18 cells (AID 1347102); further: nearly all actives have a fitted effect of over 65% in size; further: potency means the concentration at half of the fitted maximal effect
Procedure, shortened: as §1

[17] = qHTS of pediatric cancer cell lines to identify multiple opportunities for drug repurposing: Primary screen for OHS-50 cells (AID 1347103); further: nearly all actives have a fitted effect of over 40% in size; further: potency means the concentration at half of the fitted maximal effect
Procedure, shortened: as §2

[18] = qHTS of pediatric cancer cell lines to identify multiple opportunities for drug repurposing: Confirmatory screen for BT-37 cells (AID 1347117)
Procedure, shortened: as §1

[19] = qHTS of pediatric cancer cell lines to identify multiple opportunities for drug repurposing: Confirmatory screen for TC32 cells (AID 1347118)
Procedure, shortened: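 qHTS, TC32, 48 h drug treatment, CellTiter-Glo luminescence as a proxy for metabolically active cells; primary top concentration 46 µM (MIPE 11-pt, NPC 8-pt); confirmatory 11-pt.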

[20] = qHTS of pediatric cancer cell lines to identify multiple opportunities for drug repurposing: Primary screen for Rh41 cells (AID 1347108);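 further: series mostly up to about 46 µM; luminescence drop marks cytotoxic hits; nearly all actives have a fitted effect of over 70% in size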
Procedure, shortened: as §3

SMILES | Potency [1] | Potency [2] | Potency [3] | Potency [4] | Potency [5] | Potency [6] | Potency [7] | Potency [8] | Potency [9] | Potency [10] | Potency [11] | Potency [12] | Potency [13] | Potency [14] | Potency [15] | Potency [16] | Potency [17] | Potency [18] | Potency [19] | Potency [20]
CCCCOc1ccc(CC(=O)NO)cc1 | 23.5 µM (active) | inactive | 15 µM (active) and 26.4 µM (active) | inactive | inactive | inactive | inactive | inactive | inactive | inactive | inactive | inactive | inactive | inactive | inactive | – | – | – | – | –
CC(C)C[C@H](NC(=O)[C@H](CCc1ccccc1)NC(=O)CN1CCOCC1)C(=O)N[C@@H](Cc1ccccc1)C(=O)N[C@@H](CC(C)C)C(=O)[C@@]1(C)CO1 | 668 nM (active) and 132 nM (active) | – | 23.7 nM (active) and 41.8 nM (active) | 42.2 nM (active) and 59 nM (active) | 335 nM (active) and 264 nM (active) | 59.6 nM (active) and 296 nM (active) | – | 0.0522 µM (active) | 0.165 µM (active) | 0.0329 µM (active) | – | 0.329 µM (active) | 0.0737 µM (active) | 0.0657 µM (active) | 0.737 µM (active) | 106 nM (active) and 264 nM (active) | 61.7 nM (active) and 109 nM (active) | 0.0928 µM (active) | 0.0233 µM (active) | –
CN1CCCC(n2nc(Cc3ccc(Cl)cc3)c3ccccc3c2=O)CC1 (stereo unspecified) | 0.662 µM (active) | – | 5.9 µM (active) | – | – | inactive | – | 9.27 µM (active) | – | – | – | inactive | – | inactive | inactive | 1.48 µM (active) | 27.6 µM (active) and 968 nM (active) | 23.3 µM (active) | 26.1 µM (active) | inactive
O=P(O)(O)C(O)(Cc1cccnc1)P(=O)(O)O | inactive | – | inactive | inactive | inactive | inactive | – | – | – | – | – | – | – | – | – | inactive | inactive | – | – | inactive
O=C(N[C@H](CO)[C@H](O)c1ccc([N+](=O)[O-])cc1)C(Cl)Cl | inactive | – | inactive | inactive | inactive | inactive | – | – | – | – | – | – | – | – | – | inactive | inactive | – | – | inactive
Cn1c(=O)c2c(ncn2CC(O)CO)n(C)c1=O (stereo unspecified) | inactive | – | inactive | inactive | inactive | inactive | – | – | – | – | – | – | – | – | – | inactive | inactive | – | – | –
NC(N)=NC(N)=NCCc1ccccc1 | inactive | – | – | inactive | inactive | inactive | – | – | – | – | – | – | – | – | – | inactive | 11 µM (active) and 3.85 µM (active) | – | – | –
O=C(O)c1ccc(-n2nc(-c3ccccc3O)nc2-c2ccccc2O)cc1 | inactive | – | – | inactive | inactive | inactive | – | – | – | – | – | – | – | – | – | inactive | 21.7 µM (active) | – | – | –
CC(C)(C)C(=O)OCOP(=O)(COCCn1cnc2c(N)ncnc21)OCOC(=O)C(C)(C)C | 16.6 µM (active) | – | 23.5 µM (active) | inactive | inactive | inactive | 8.27 µM (active) | 4.65 µM (active) | 16.5 µM (active) | 9.27 µM (active) | inactive | 8.27 µM (active) | inactive | 5.22 µM (active) | – | inactive | 6.17 µM (active) and 30.6 µM (active) | 3.69 µM (active) | 1.17 µM (active) | –
COC(=O)Nc1nc2ccc(Sc3ccccc3)cc2[nH]1 | 1.32 µM (active) | 1.74 µM (active) and 4.32 µM (active) | – | 668 nM (active) and 1.18 µM (active) | inactive | inactive | – | 1.17 µM (active) | – | – | 0.928 µM (active) | – | – | 0.928 µM (active) | – | – | 1.23 µM (active) and 3.06 µM (active) | 1.85 µM (active) | 0.827 µM (active) | –
